According to PubChem BioAssay (EPA / NIEHS):
The source made the active and inactive calls. How the source made its calls: active means hit-call score of the fitted dose curve at least 0.9, where 1 is the maximum; inactive means score below 0.9.

read-out: UDP glucuronosyltransferase (UGT1A1), UGT1A1 (gene 54658); assay: LTEA_HepaRG_UGT1A1: Life Technologies and Expression Analysis (LTEA) Assay for UDP glucuronosyltransferase (UGT1A1) using HepaRG (AID 2283538); conditions: mRNA level, 48 h; actives raise or lower the signal
Method: LTEA_HepaRG is a cell based, multiplexed-readout assay that uses HepaRG, a human liver cell line, with measurements taken at 48 hours after chemical dosing on a 96-well plate.LTEA_HepaRG_UGT1A1 is one of 102 assay component(s) measured in the LTEA HepaRG cell culture assay. It is a marker of Steatosis/NR mediated metabolism.Data from the assay component LTEA_HepaRG_UGT1A1 was analyzed into 1 endpoint. This assay endpoint, LTEA_HepaRG_UGT1A1, was analyzed with bidirectional fitting relative to DMSO as the negative control and baseline of activity. Using a type of inducible reporter, measures of mRNA induction for gain or loss-of-signal activity can be used to understand regulation of transcription factor activity. To generalize the intended target to other relatable targets, this assay endpoint is annotated to the transferase intended target family, where the subfamily is glucuronosyltransferase.
A total of 1060 chemcials from the ToxCast library were tested in eight-point concentration-response experiments. Cell culture and cytotoxicity assays were conducted at Thermo Fisher Scientific's Custom Services facility (Madison, WI). A single lot of human HepaRG cells (Thermo Fisher Scientific, Frederick, MD) was used for the cell culture experiments. 96-well format collagen type I coated plates of human HepaRG cells were prepared using established methods. Briefly, cryopreserved HepaRG cells were thawed, plated at a density of approximately 100,000 cells/well in HepaRG Thaw, Plate, and General Purpose media (HPRG770, Thermo Fisher Scientific), and incubated for 48 hours. 0.5% DMSO was selected as vehicle control to balance the requisite need of DMSO in HepaRG cultures to maintain differentiation (for example, baseline metabolism, proportions of hepatocytes vs. cholangiocytes), while enabling further hepatic receptor pathway activation (for example, PXR and CAR) in response to chemical exposure. 48 hours after plating, the culture medium was replaced with HepaRG Serum-Free Incudtion Media. Cells were exposed to each test chemical in duplicate and maintained in CO2 incubators for another 48 hours. Chemical plates were thawed to room temperature and 200x concentrations of treatment groups were prepared. 8-point conentration-reponse curves were made with the highest exposure at 100 uM, followed by half-log dilutions, all in 0.5% DMSO. Each test plate contained variouse controls, induction positive controls (1mM phenobarbital), cytotoxicity positive controls ([…] aflatoxin B1), vehicle controls (0.5% DMSO), and total lysis controls (0.5% DMSO). Cell morphology images were taken using an Essen IncuCyte FLR automated microscope, with six 96-well plates imaged in about 24 minutes. Images were captured and exported and JPEG files. Spent culture media was transfered to black-well plates for the LDH assay, and remaining media was sorted at -80 C for later use. Cells were treated with RLT buffer and frozen until shipped for gene expression analysis. Total RNA was isolated from the cell suspension in 75 uL of Buffer RLT (Qiagen, Germantown, MD 20874) by Quintiles/Expression Analysis (Durham, NC) using a custom isolation procedure. Total RNA from each plate well was transferred to a preamplification plate. Fluidigm's 96.96 Dynamic ArrayTM (Fluidigm, Amsterdam, the Netherlands) technology was used for gene expression analyses by quantitative reverse transcription polymerase chain reaction (qRT-PCR, performed by Quintiles/Expression Analysis, Durham, NC)89. Standard TaqManTM Assays (Applied Biosystems/ThermoFisher Scientific, Foster City, CA) were used to assess the expression of 93 genes selected based on their selectivity and sensitivity to important hepatic receptors known to be modulated by environmental chemicals; importance in human hepatocyte functionality; and hepatotoxicity. […]

**Q.** Which AC50 does the source give for `O=C(c1ccccc1)c1ccccc1` here?
**A.** The AC50 was 4.85 µM (active).

**Q.** Which AC50 does the source give for `CCCCc1oc2ccccc2c1C(=O)c1cc(I)c(OCCN(CC)CC)c(I)c1` here?
**A.** Its AC50 is 60.7 µM (active).

**Q.** `CN(Cc1cnc2nc(N)nc(N)c2n1)c1ccc(C(=O)N[C@@H](CCC(=O)O)C(=O)O)cc1` was tested. Which outcome did it give?
**A.** Its outcome is “inactive”.

**Q.** How did the outcome turn out when `CCC(C)c1ccccc1O` (stereo unspecified) was run?
**A.** The outcome was “inactive”.

**Q.** `CC(=O)Nc1ccc(O)cc1` was tested. Which outcome did it give?
**A.** Its outcome is “inactive”.

**Q.** `O=C(CCCN1CCC(O)(c2ccc(Cl)cc2)CC1)c1ccc(F)cc1` was tested. Which AC50 did it give?
**A.** The AC50 was 79.3 µM (active).

**Q.** With `CCCCCCCCCCCCCCC` as the compound, how does the AC50 read?
**A.** The AC50 was 19.8 µM (active).

**Q.** `CS(=O)(=O)c1ccc([C@@H](CC2CCCC2)C(=O)Nc2cnccn2)cc1Cl` was tested. Which AC50 did it give?
**A.** The AC50 was 12.2 µM (active).

**Q.** How did the outcome turn out when `CN(C)CCOC(c1ccccc1)c1ccccc1` was run?
**A.** Its outcome is “inactive”.

**Q.** How did the outcome turn out when `Cc1[nH]nc2c1N=C(c1ccccc1Cl)c1cc([N+](=O)[O-])ccc1N2` was run?
**A.** Its outcome is “inactive”.

**Q.** How did the outcome turn out when `O=C1NS(=O)(=O)c2ccccc21` was run?
**A.** Its outcome is “inactive”.

**Q.** For `N=C(N)c1ccc(OCCCCCOc2ccc(C(=N)N)cc2)cc1`, which AC50 is on record?
**A.** The AC50 was 4.48 µM (active).

**Q.** For `CCCCCCCCCCCCOS(=O)(=O)O`, which AC50 is on record?
**A.** The AC50 was 91.7 µM (active).

**Q.** Which outcome does the source give for `CCCCC=O` here?
**A.** The outcome was “inactive”.

**Q.** `OCC(CO)(CBr)CBr` was tested. Which outcome did it give?
**A.** Its outcome is “inactive”.

**Q.** How did the outcome turn out when `CCCCC(CC)C(=O)O` (stereo unspecified) was run?
**A.** The outcome was “inactive”.
